Bioassay records as filed in PubChem.
USP8 inh: human USP8 deubiquitinase inhibition | P40818 | purified USP8, Ub-rhodamine cleavage fluorescence, 30 min | inhibition, % at 20 µM | actives 4.2% (n = 47,000) | AID 1645853
USP28 block: inhibitors of human USP28 deubiquitinase; actives 3% (n = 47,000); Q96RU2; inhibition, % at 25 µM; AID 1645857; purified USP28, Ub-rhodamine cleavage fluorescence, 30 min
OTUD3 block: human OTUD3 deubiquitinase inhibition | inhibition, % at 25 µM | Q5T2D3 | purified OTUD3, Ub-rhodamine fluorescence, 2 h | actives 0.7% (n = 47,000)
UCHL1 block: blocks human UCHL1 ubiquitin-rhodamine cleavage; P09936; actives 0.2% (n = 47,000); inhibition, % at 20 µM; purified UCHL1, Ub-rhodamine cleavage fluorescence
USP7 inh: blocks human USP7 ubiquitin-rhodamine cleavage; Q93009; purified USP7, Ub-rhodamine cleavage fluorescence; inhibition, % at 20 µM; actives 0.3% (n = 47,000)
USP10 block: blocks human USP10 ubiquitin-rhodamine cleavage; actives 1.1% (n = 47,000); Q14694; inhibition, % at 20 µM; purified USP10, Ub-rhodamine fluorescence, 60 min; AID 1645856
* hit, by the source's call; x = no result given. Sampled rows, rich in hits. Any-hit rate of the full collection: about 6.8%. No stated cut-off is given here; in the data, active means inhibition above about 30%; inactive means the rest.

SMILES	USP8 inh	USP28 block	OTUD3 block	UCHL1 block	USP7 inh	USP10 block
O=C(c1c2c(N3CCCC3)ncnc2n2ccccc12)N1CCCC1	66.7*	-32.2	-25.1	-15.8	-26.8	-4.3
O=C(Nc1ccc2ccccc2n1)c1ccc(Cl)cc1	59.2*	12.4	5.5	2.2	10.2	11.8
Cc1ccc(Cn2cc(C(=O)Nc3ccccc3C(N)=O)ccc2=O)cc1	54.3*	17.5	22.2	3.4	9.6	22.1
O=C(c1ccccn1)N1CCC2(CC1)CC1(CO2)Nc2ccccc2-n2cccc21 (centres undefined)	76.9*	-18.7	-22.3	15.2	-14.3	-6.8
Cc1ccnc(NC(=O)c2ccn(COc3ccc(Cl)cc3)n2)c1	31.0*	25.3	14.5	5.4	7.5	2.6
COc1c(C(CC(C)C)OC(C)=O)ccc(Oc2c(O)cc(C)cc2C=O)c1C(=O)O (centres undefined)	-4.7	23.0	15.2	-0.9	6.1	16.8
CCOC(=O)c1c(C)oc2ncnc(Nc3cccc(OC)c3)c12	-7.4	0.8	9.2	-1.2	-0.1	0.5
CCOC(=O)c1cc2c(ccn2-c2ccc(F)cc2)n1CC(=O)Nc1ccc2c(c1)OCCO2	53.9*	14.3	-1.4	-2.6	5.0	37.3*
CC(=O)N1CCc2cc(S(=O)(=O)NC(C(=O)Nc3nc4ccc(C)cc4s3)C(C)C)ccc21 (centres undefined)	30.5*	0.2	11.7	1.9	6.6	16.2
O=C1CC(c2cc3c(cc2Br)OCO3)c2cc3c(cc2N1)OCCO3 (centres undefined)	4.3	10.6	-0.1	2.5	2.0	40.4*
Cc1cc(Br)c2nc(-c3cccc(C(F)(F)F)c3)oc(=O)c2c1	4.3	4.6	6.8	4.0	2.3	3.0
O=C(Nc1ccc2[nH]c(=O)[nH]c2c1)c1cc2c(s1)CCCCC2	53.4*	13.9	14.4	-5.9	7.0	-8.9
CCC(C)n1c(-c2ccccc2F)nc2nc3ccccc3nc21 (centres undefined)	0.0	36.8*	20.1	3.3	-16.8	4.4
CC(=O)c1cccc(S(=O)(=O)N2CCC(C(=O)Oc3ccc(-c4nnco4)cc3)CC2)c1	39.4*	28.6	20.1	7.8	2.3	10.4
CCCCCCCCCCCCCCCCCC(=O)N[C@@H]1C[C@@H](O)[C@@H](O)NC(=O)[C@@H]2[C@@H](O)[C@@H](C)CN2C(=O)[C@H]([C@@H](C)O)NC(=O)[C@H]([C@H](O)[C@@H](O)c2ccc(O)cc2)NC(=O)[C@@H]2C[C@@H](O)CN2C(=O)[C@H]([C@@H](C)O)NC1=O	15.3	38.3*	16.3	12.5	16.8	10.0
Cc1ccc(-c2ncc(C(=O)Nc3ccc(Cl)cc3)c(-c3ccncc3)n2)cc1	28.1	-129.7	-108.7	-35.8	-36.9	-4.0
Cc1ccc(NCc2cc3c(-c4cccc(F)c4)nn(-c4ccccc4)c3[nH]c2=O)cc1C	36.8*	-77.5	-95.0	18.1	51.3*	36.1*
Cc1cccc(C(=O)Nc2c(C(=O)NCc3ccccn3)[nH]c3ccccc23)c1	-17.7	-16.7	-16.6	0.1	-3.8	-2.3
O=C(c1ccc(Cl)cc1)N1CCc2nc3ccccc3n2CC1	19.6	12.5	8.8	0.1	-1.1	4.7
COc1cccc2c1C(=O)c1ccc3c(c1C2=O)C(=O)C[C@@H](C)[C@@H]3O	17.3	9.8	8.0	10.1	-3.5	-2.2
Cc1ccc(NC(=O)c2ccc3nn(CC(=O)Nc4ccc(F)cc4F)c(=O)n3c2)cc1	57.1*	-24.8	15.4	-0.7	16.5	3.0
CCn1c(CC(=O)Nc2ccccc2)nnc1SCC(=O)c1ccccc1	11.7	6.2	6.4	3.4	3.4	1.6
CC12CCCC(O1)c1c(cc3c(c1O)C(=O)c1c(O)cc(O)cc1C3=O)O2 (centres undefined)	-17.5	-26.5	-23.6	-5.5	-13.7	-7.4
Cc1ccc(S(=O)(=O)c2cnc(SCC(=O)Nc3ccc(Cl)cc3)nc2N)cc1C	23.3	48.0*	14.0	0.0	8.6	4.5
O=C(CCCCCn1c(=O)c2sccc2n(CC(=O)c2ccc(F)cc2)c1=O)NCc1ccccc1Cl	44.9*	16.2	4.3	-4.8	2.0	15.1
SMILES	USP8 inh	USP28 block	OTUD3 block	UCHL1 block	USP7 inh	USP10 block
O=C(c1cscn1)N1CCCC(c2ccnc3ncnn23)C1 (centres undefined)	17.6	13.3	8.5	-1.7	0.0	0.8
COc1cccc(CNc2nccn(-c3ccc4c(c3)OCO4)c2=O)c1	1.2	3.9	5.7	0.1	-0.6	1.7
Cc1cc(Cl)c2c(c1)[C@]1(C(=O)N2)N2CCC[C@H]2[C@@H](C(=O)c2cc3ccccc3o2)[C@]12C(=O)Nc1ccccc12	41.1*	-18.6	-17.9	-8.1	3.0	-5.1
CC(C)=CCC/C(C)=C/CC/C(C)=C/Cc1c(C)cc(O)cc1O	8.0	32.2*	17.6	8.3	7.8	18.8
Fc1cccc(-n2cc(-c3noc(-c4cccnc4)n3)nn2)c1	51.9*	20.9	6.0	4.6	3.4	3.1
COc1ccc(Cc2nc(-c3ccc(=O)[nH]c3)no2)cc1OC	-34.6	32.9*	8.1	0.1	3.5	-2.0
O=C(CCc1nnc2n(Cc3ccccc3)c(=O)c3ccccc3n12)NCc1ccc2c(c1)OCO2	39.3*	2.4	10.6	-1.2	-8.6	43.7*
C[C@H](NC(=O)[C@@H]1Cc2c([nH]c3ccccc23)C2c3ccccc3C(=O)N21)C(=O)NCCc1ccc(Cl)cc1 (some centres undefined)	-26.3	-0.5	-9.4	-4.3	-43.6	-10.3
O=C(c1cc2ccccc2o1)[C@@H]1[C@@H]2CCCN2[C@]2(C(=O)Nc3c(Cl)cccc32)[C@@]12C(=O)Nc1ccccc12	-7.2	-12.4	-12.1	-14.1	-7.2	-7.4
CC(=O)Nc1cc(NC(=O)CSc2nnc(-c3ccco3)c(-c3ccco3)n2)ccc1C	73.2*	3.3	14.3	15.6	-81.4	-3.2
Cc1nnn(C23CC4CC(CC(C(=O)Nc5ccc6c(c5)OCO6)(C4)C2)C3)n1	57.7*	9.3	0.7	1.1	5.4	4.4
O=C(Cn1c(=O)n(Cc2ccc(F)cc2)c(=O)c2ncccc21)NCc1ccc(F)cc1	43.6*	-8.4	20.3	-3.5	-64.0	-1.4
CCOc1ccc2c(c1)c(=O)c(C(=O)c1ccc(C)cc1)cn2CC(=O)Nc1ccc(OC)cc1	-0.1	4.1	-6.5	-2.1	1.2	15.7
NS(=O)(=O)c1cccc(NC(=O)/C=C/c2cn(-c3ccccc3)nc2-c2cccc([N+](=O)[O-])c2)c1	71.3*	22.6	5.4	5.4	18.8	62.6*
COc1ccc(NC(=O)Cc2nnc(SCC(=O)c3ccccc3)n2C)cc1	-11.3	-0.5	-0.6	-2.9	-3.1	0.6
COc1cc(N)c(Cl)cc1C(=O)OCC(=O)NCc1ccc2c(c1)OCO2	-5.8	0.5	0.0	1.1	0.0	-2.2
COc1ccc(NC(=O)CSc2nnc(Cc3cccc4ccccc34)n2C)cc1	-25.9	59.9*	9.3	2.7	-26.5	2.2
CCOc1ccc(-c2nnc(-c3cnc4onc(C5CCCC5)c4c3)o2)cc1	28.2	0.0	3.9	0.9	12.3	31.5*
CCOC(=O)C1C2CCC3(CC(=O)c4ccccc4O3)C21 (centres undefined)	0.1	0.1	-0.3	-0.4	-2.1	1.2
Cc1cc(NC(=O)Cn2c(=O)n(CCc3ccccc3)c(=O)c3ccccc32)n[nH]1	10.0	0.0	5.0	-0.7	-2.9	8.4
O=C(Cn1cc(-c2ccccc2)c2ncn(C3CC3)c(=O)c21)NCc1ccc2c(c1)OCO2	41.0*	-10.3	-3.2	-0.6	-0.2	-3.8
COC[C@H]1CCCN1C(=O)CC[C@H]1CNC(=O)[C@@H]2[C@@H](CCN2C(C)C)N1C	40.8*	28.0	11.3	6.2	-1.4	0.9
COc1cccc(-c2cc3c(=O)n(Cc4nc(-c5ccccc5)no4)ccn3n2)c1	4.4	-22.4	-12.4	5.6	7.0	-4.3
